Reference: the supplement of paper PMC10811239

System: LEGO organoid PT (PTEN-/-; TP53-/-)
Test: bioluminescence (viable cell) signal fold change after vs before treatment, normalised to DMSO (ratio); higher = more tumour cell growth / less inhibition
Conditions: 10 µM; treatment time 6 days
Description: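 Luc2-labelled iPSC-derived glioblastoma-like organoids (LEGOs, genotypes PT = PTEN-/-;TP53-/-, PTCC = plus CDKN2A/B-/-, PTN = plus NF1-/-) were treated with 10 uM drug for 6 days (applied every other day) at 37 C. Bioluminescence imaging was done before treatment and 2 days after the last dose. BLI signals were normalised to the DMSO control on the same day and then to the pre-treatment signal (N=3).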

Row | SMILES | bioluminescence
1 | CCCN(CCC)S(=O)(=O)c1ccc(C(=O)O)cc1 [Probenecid] | 3.62
2 | Cc1ccccc1C(OCCN(C)C)c1ccccc1.O=C(O)CC(O)(CC(=O)O)C(=O)O (stereo not given) [Orphenadrine Citrate] | 0.847
3 | CCOc1nc2cccc(C(=O)O)c2n1Cc1ccc(-c2ccccc2-c2nn[nH]n2)cc1 [Candesartan] | 0.993
4 | Cc1c(C)c2c(c(C)c1O)CC[C@@](C)(CCC[C@H](C)CCC[C@H](C)CCCC(C)C)O2 [α-Vitamin E] | 1.31
5 | Cc1cccc(N(C)C(=S)Oc2ccc3ccccc3c2)c1 [Tolnaftate] | 1.01
6 | N[C@@H]1CONC1=O [D-Cycloserine] | 1.3
7 | CCCCCCCCc1ccc(CCC(N)(CO)CO)cc1.Cl [Fingolimod hydrochloride] | 1.07
8 | Cc1ncc([N+](=O)[O-])n1CCO [Metronidazole] | 0.839
9 | OC(Cn1cncn1)(Cn1cncn1)c1ccc(F)cc1F [Fluconazole] | 1.04
10 | C/C=C(/C)C(=O)O[C@H]1C(C)=C[C@]23C(=O)[C@@H](C=C(CO)[C@@H](O)[C@]12O)[C@H]1[C@@H](C[C@H]3C)C1(C)C [Ingenol Mebutate] | 0.841
11 | O=C(O)c1cccnc1 [Niacin] | 0.772
12 | CO[C@H]1C(=O)[C@]2(C)[C@@H](OC)C[C@H]3OC[C@@]3(OC(C)=O)[C@H]2[C@H](OC(=O)c2ccccc2)[C@]2(O)C[C@H](OC(=O)[C@H](O)[C@@H](NC(=O)OC(C)(C)C)c3ccccc3)C(C)=C1C2(C)C [Cabazitaxel] | 1.15
13 | O=C([O-])CCCc1ccccc1.[Na+] [Sodium Phenylbutyrate] | 1.37
14 | Nc1ncnc2c1ncn2[C@@H]1O[C@H](CO)[C@@H](O)[C@H]1O [Adenosine] | 2.1
15 | Cn1c(=O)c2[nH]cnc2n(C)c1=O [Theophylline] | 0.849
16 | NC(=O)N[C@@H](CCC(=O)O)C(=O)O [Carglumic Acid] | 1.27
17 | C[C@H]1[C@H](NC(=O)/C(=N\OC(C)(C)C(=O)O)c2csc(N)n2)C(=O)N1S(=O)(=O)O [Aztreonam] | 1.04
18 | C[C@]12CC[C@@H]3c4ccc(O)cc4CC[C@H]3[C@@H]1CC[C@@H]2O [Estradiol] | 0.389
19 | Nc1nc2c(ncn2COCCO)c(=O)[nH]1 [Aciclovir] | 2.34
20 | NC(CO)(CO)CO.O=C(c1ccccc1)c1ccc2n1CCC2C(=O)O (stereo not given) [Ketorolac tromethamine salt] | 1.75

Row | SMILES | bioluminescence
21 | Nc1nc2ccc(OC(F)(F)F)cc2s1 [Riluzole] | 0.939
22 | Cc1cn([C@H]2C=C[C@@H](CO)O2)c(=O)[nH]c1=O [Stavudine] | 3.29
23 | FC(F)(F)c1ccc(CNc2ccc(Cc3c[nH]c4ncc(Cl)cc34)cn2)cn1 [Pexidartinib] | 0.7
24 | Cl.N=C(N)NC(=O)Cc1c(Cl)cccc1Cl [Guanfacine hydrochloride] | 1.1
25 | COc1cc2c(cc1OC)C(=O)C(CC1CCN(Cc3ccccc3)CC1)C2.Cl (stereo not given) [Donepezil HCl] | 0.543
26 | CC1(C)S[C@@H]2[C@H](NC(=O)[C@H](N)c3ccc(O)cc3)C(=O)N2[C@H]1C(=O)O.O.O.O [Amoxicillin trihydrate] | 1.03
27 | CO/N=C(\C(=O)N[C@@H]1C(=O)N2C(C(=O)[O-])=C(C[N+]3(C)CCCC3)CS[C@H]12)c1csc(N)n1.Cl.Cl.O [Cefepime Dihydrochloride Monohydrate] | 1.05
28 | O.O.O.O.[Li][O]C(=O)CC(O)(CC(=O)[O][Li])C(=O)[O][Li] [Lithium citrate tetrahydrate] | 1.01
29 | CNS(=O)(=O)Cc1ccc2[nH]cc(CCN(C)C)c2c1.O=C(O)CCC(=O)O [Sumatriptan succinate] | 1.23
30 | Nc1ccn([C@@H]2O[C@H](CO)[C@@H](O)[C@@H]2O)c(=O)n1 [Cytarabine] | 1.82
31 | CN1[C@@H]2CC[C@H]1C[C@@H](OC(c1ccccc1)c1ccccc1)C2.CS(=O)(=O)O [Benztropine mesylate] | 1.14
32 | Cl.O=C1c2cccc3c2[C@H](CCC3)CN1[C@@H]1CN2CCC1CC2 [Palonosetron hydrochloride] | 1.19
33 | C[C@@H]1C[C@H]2[C@@H]3CCC4=CC(=O)C=C[C@]4(C)[C@@]3(F)[C@@H](O)C[C@]2(C)[C@@]1(O)C(=O)CO [Dexamethasone] | 0.763
34 | CN(C)CCCN1c2ccccc2CCc2ccc(Cl)cc21.Cl [Clomipramine hydrochloride] | 0.859
35 | NCCS(=O)(=O)O [Taurine] | 1.84
36 | CC(=O)[C@H]1CC[C@H]2[C@@H]3CCC4=CC(=O)CC[C@]4(C)[C@H]3CC[C@]12C [Progesterone] | 0.82
37 | O=C1Nc2ccc(Cl)cc2[C@@](C#CC2CC2)(C(F)(F)F)O1 [Efavirenz] | 0.965
38 | CCc1nn(CCCN2CCN(c3cccc(Cl)c3)CC2)c(=O)n1CCOc1ccccc1.Cl [Nefazodone hydrochloride] | 1.4
39 | COc1ccccc1OCC(O)COC(N)=O (stereo not given) [Methocarbamol] | 0.829
40 | C[C@@H](O[C@H]1OCCN(Cc2nc(=O)[nH][nH]2)[C@H]1c1ccc(F)cc1)c1cc(C(F)(F)F)cc(C(F)(F)F)c1 [Aprepitant] | 0.86
